# Caspase-7 inhib – blocks human caspase-7 allosterically or competitively; P55210; Potency, µM (series often up to 57.5 µM), inactives show at the top dose activity change, negative = inhibition, usual class: inhibitors; AID 889; 0.02% of 75,000 active; recombinant caspase-7, Ac-DEVD-AFC fluorescence rate; active = well fitted inhibition curve with a large enough effect in the main read-out, with a control signal flat, not every such curve was filed as active; inconclusive = small, poorly fitted or top-dose-only effect, or a change in a side signal; also: % of control where 0% means no effect
# USP2a inhib – USP2a (human) protease inhibition. Potency, µM (titrated, usually from 38.3 µM), for the others: at the highest dose activity change, negative = inhibition, hits mostly inhibitors. 0.1% of 60,000 active. USP2a enzymatic assay, qHTS inhibition. O75604; also: nearly all actives have a fitted effect of over 60% in size
# Target sequence (O75604 whole entry, looked up): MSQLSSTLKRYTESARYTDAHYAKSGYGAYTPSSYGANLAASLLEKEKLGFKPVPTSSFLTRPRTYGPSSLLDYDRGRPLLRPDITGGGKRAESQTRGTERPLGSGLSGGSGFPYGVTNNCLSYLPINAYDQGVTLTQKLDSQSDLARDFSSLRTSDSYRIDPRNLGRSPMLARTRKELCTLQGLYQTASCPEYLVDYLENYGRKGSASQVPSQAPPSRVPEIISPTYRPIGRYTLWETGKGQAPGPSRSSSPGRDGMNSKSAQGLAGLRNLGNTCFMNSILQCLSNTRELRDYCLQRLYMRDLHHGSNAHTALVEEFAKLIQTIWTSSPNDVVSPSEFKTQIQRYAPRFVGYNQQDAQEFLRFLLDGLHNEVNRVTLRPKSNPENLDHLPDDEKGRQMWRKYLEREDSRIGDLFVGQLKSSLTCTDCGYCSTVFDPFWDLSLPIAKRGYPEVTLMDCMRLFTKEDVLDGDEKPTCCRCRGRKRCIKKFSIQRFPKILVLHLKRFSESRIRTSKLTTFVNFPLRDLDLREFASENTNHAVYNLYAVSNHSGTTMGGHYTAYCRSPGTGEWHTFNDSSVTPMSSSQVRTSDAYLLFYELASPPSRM
#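 20 nM USP2 core + cpd, 30 min RT; add 20 nM Ub-PLA2/20 uM NBD C6-HPC; read Ex460/Em535 at 0 h and 2.5 h. Normalized to NEM; qHTS curve fit/classification.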
# CRE-bla Fsk – modulators of forskolin-stimulated CRE signaling in CHO cells. 2.5% of 71,000 active. Potency, µM (doses to about 38.2 µM), inactives show at the top dose activity change, negative = inhibition, actives largely listed as activators. CHO CRE-bla reporter (cAMP response element driving beta-lactamase), forskolin EC10, beta-lactamase ratio; active = well fitted activation curve with a large enough effect in the signal ratio, with a control signal flat, not every such curve was filed as active; inconclusive = small, poorly fitted or top-dose-only effect, or effect the other way, or a change in a side signal; the % refers to the signal ratio; also: % of control where 0% means no effect
#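 Modulation of forskolin signalling: compounds in titration series added with EC10 NKH 477 to CHO cells carrying a CRE-driven beta-lactamase reporter, 3 h, 37C. CCF4 FRET ratio (460/530 nm, ex 405 nm) gives %activity and AC50.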
# HEK293 cAMP cs – counter-screen for TSHR agonists: cAMP increase in parental HEK293 | Potency, µM (top dose mostly 57.1 µM), without a hit: at the top dose activation, hits mostly activators | parental HEK293 CNG cAMP sensor, membrane potential fluorescence | AID 938 | 2.5% of 73,000 active; also: % of control where 0% means no effect; nearly all actives have a fitted effect of over 55% in size
#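 Parental HEK 293 cells stably expressing a modified CNG channel (no TSHR) report cAMP rise as membrane depolarization. Membrane potential dye with 100 uM RO 20-1724 was loaded for 60 min at room temperature, then compound added for 30 min; fluorescence read at 590 nm.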
# TSHR agonist – activates the human thyroid stimulating hormone receptor | HEK293-CNG-TSHR cells (CNG channel as cAMP sensor), membrane potential dye, cAMP | Potency, µM (titrated, usually from 57.1 µM), for the others: at the top dose activation, hits mostly activators | 0.48% of 73,000 active; active = well fitted activation curve with a large enough effect in the main read-out, with a control signal flat, not every such curve was filed as active; inconclusive = small, poorly fitted or top-dose-only effect, or a change in a side signal; inactive = no such curve, though single readings can be large or run the other way; % of control where 0% means no effect;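 also: the control signal comes from parental cells without the receptor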
#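 HEK 293 cells stably expressing TSHR and a cAMP-gated CNG channel; parental CNG-only cells as counterscreen. Cells preloaded 60 min with membrane potential dye plus 100 uM RO 20-1724, then compound 30 min; fluorescence read at 590 nm.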
# Caspase-1 inhib – blocks human caspase-1 allosterically or competitively. Caspase-1 enzyme, Ac-WEHD-AFC fluorogenic rate. Potency, µM (highest dose often 57.5 µM), inactives show top-dose activity change, negative = inhibition, usual class: inhibitors. 0.03% of 75,000 active. AID 900;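 also: plate controls were vehicle for no effect and no substrate for full effect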
# Active calls of the source: *; ? = inconclusive; . = no result shown; [ ] = another dose, or the depositor's remark. In the library only some 5% were active in any assay of this set; here they are far more common. Unless noted, calls follow the shape of the dose curve; as a rule, active = well fitted curve in the direction sought with a large enough effect; inconclusive = small, poorly fitted or top-dose-only effect, or another doubt; inactive = no such curve, though single readings can be large; an effect the other way counts as inactive or inconclusive. Potency is read from the fitted curve at half-maximal effect.
SMILES,Caspase-7 inhib,USP2a inhib,CRE-bla Fsk,HEK293 cAMP cs,TSHR agonist,Caspase-1 inhib
COC(=O)NC/C=C\c1nc(CCCO)co1,0%[11.5 µM],.,.,1%[11.4 µM],-6%[11.4 µM],0%[11.5 µM]
Cn1c(=O)c2c(ncn2CN2CCN(Cn3cnc4c3c(=O)n(C)c(=O)n4C)CC2)n(C)c1=O,0%[11.5 µM],.,2%[7.6 µM],1%[11.4 µM],-3%[11.4 µM],-2%[11.5 µM]
COc1ccc(Cn2nnnc2C(C(C)C)N2CCN(c3ccccc3OC)CC2)cc1 (stereo unspecified),6%,6%,-3%,13µM*,?,-4%
COc1cc2c3cc1Oc1c(OC)c(OC)cc4c1[C@@H](Cc1ccc(O)c(c1)Oc1ccc(cc1)C[C@@H]3N(C)CC2)CN(C)C4,-4%[11.5 µM],.,-9%[7.6 µM],1%[11.4 µM],15%[11.4 µM],-1%[11.5 µM]
Nc1nc2c(ncn2C2OC(CO)CC2O)c(=O)[nH]1 (stereo unspecified),0%,-3%,.,.,.,1%
CCOc1ccc(-c2cc3nc(C4CCN(C(=O)OC(C)(C)C)CC4)c(C(=O)O)cn3n2)cc1,-4%,42%,13µM*,-15%,.,-6%
CCOc1cc2[nH]c(=S)n(CCCOC)c(=O)c2cc1OCC,-1%,10%,13µM*,1%,-2%,1%
Cc1ccc(S(=O)(=O)N(CC(=O)O)Cc2cccc(C)c2)cc1,-1%,.,.,6%,?,-5%
O=C(O)c1ccccc1NCn1c(=S)sc2ccccc21,-2%[11.5 µM],.,-4%[7.6 µM],-4%[11.4 µM],3%[11.4 µM],-1%[11.5 µM]
C=CC[C@@H]1C=C[C@H](O/N=C(\C)CCN2CCCc3nc(C)c(C)cc32)[C@H](CO)O1,-11%[11.5 µM],.,.,-3%[11.4 µM],1%[11.4 µM],-5%[11.5 µM]
Cc1ccc(-c2noc(C3CCCN(C(=O)c4c(F)cccc4F)C3)n2)cc1 (stereo unspecified),-1%,-14%,?,7.9µM*,?,-3%
CCCn1c(=O)c(C)cn2nc(N)nc12,0%,.,13µM*,3%,10%,2%
Cc1cc2ccc(OC(=O)c3ccc(N=C(N)N)cc3)cc2oc1=O,0%[11.5 µM],.,-15%[7.6 µM],-6%[11.4 µM],-1%[11.4 µM],-1%[11.5 µM]
O=C(CSc1nnc(Cc2cccs2)n1C1CCCCC1)N1CCCc2ccccc21,-4%,52%,-14%,13µM*,?,3%
Cn1c(N)c(S(=O)(=O)c2ccc(Br)cc2)c2nc3ccccc3nc21,?,44%,16µM*,-30%,?,.
COc1ccc(S(=O)(=O)N(C)CC(=O)O)cc1C,-2%,.,.,-25%,-5%,0%
Clc1ccc([C@@H](c2ccccc2Cl)C(Cl)Cl)cc1,.,.,16%,12%,20µM*,.
O=C(NCc1ccco1)c1ccc(CS(=O)(=O)Cc2ccc(Cl)cc2)o1,0%,-8%,?,2%,6%,-2%
CC(c1ccco1)N(C(=O)CSc1ccc(Br)cc1)c1ccccn1 (stereo unspecified),-2%,-7%,-21%,25µM*,?,-4%
CCCn1c(N2CCN(CC(=O)c3c(C)n(C)c4ccccc34)CC2)nc2c1c(=O)[nH]c(=O)n2C,4%,48%,7.9µM*,5%,13%,0%
CCOc1cccc(C2C(C(=O)c3ccc(C)o3)=C(O)C(=O)N2c2nccs2)c1 (stereo unspecified),-17%,20%,4%,24%,18%,?
O=C(c1ccsc1)N1CCN(C(=O)c2cccs2)CC1,-1%,-10%,-7%,7%,-11%,0%
CCOC(=O)Cn1c(CN2CC(C)OC(C)C2)nc2c1c(=O)n(C)c(=O)n2C (stereo unspecified),-2%,.,26%,26%,4µM*,3%
Clc1ccc(OCc2nnc3n2N=C(c2ccc4c(c2)OCCO4)CS3)c(Cl)c1,-3%,18%,13µM*,?,?,-3%
COc1cc(-c2nnc(-c3cccs3)o2)cc(OC)c1OC,2%,.,2.5µM*,8%,0%,-2%
SMILES,Caspase-7 inhib,USP2a inhib,CRE-bla Fsk,HEK293 cAMP cs,TSHR agonist,Caspase-1 inhib
CCOc1ccc2[nH]c(=O)c(C(c3nnnn3C3CCCCC3)N3CCN(C)CC3)cc2c1 (stereo unspecified),-3%,.,6%,8%,3%,-4%
COC(=O)[C@@]1(Cc2ccc(OC)cc2)[C@H]2c3cc(C(=O)N(C)C)n(Cc4ccc(OC(F)(F)F)cc4)c3C[C@H]2CN1C(=O)c1ccccc1,-4%,.,11%,?,?,-3%
O=C1c2ccccc2-c2ccc(N(Cc3ccc(Br)cc3)Cc3ccc(Br)cc3)cc21,-2%[11.5 µM],.,0%[7.6 µM],14%[11.4 µM],4%[11.4 µM],1%[11.5 µM]
Cc1cc(-c2ccc(N=Nc3cc(S(=O)(=O)O)c4ccccc4c3N)c(C)c2)ccc1N=Nc1cc(S(=O)(=O)O)c2ccccc2c1N,0%,.,-10%,-37%,?,-6%
Cc1cccc(N2CCN(C(=O)c3ccc(CS(=O)(=O)c4ccccc4C)o3)CC2C)c1 (stereo unspecified),-4%,26%,?,25µM*,?,-2%
N#CCCn1c(=O)c(CCc2ccccc2)nc2cnc(Oc3cccc(Cl)c3)nc21,-7%,40%,9%,5µM*,?,-8%
NCCNc1ncnc2ccc(Cl)cc12,0%[11.5 µM],.,6%[7.6 µM],7%[11.4 µM],-7%[11.4 µM],0%[11.5 µM]
CCNc1ncc2nc(C)c(=O)n(-c3ccc(OC)cc3)c2n1,-19%,?,?,5%,7%,-11%
COc1ccc(-n2c(=O)c(-c3cccs3)nc3cncnc32)cc1,-25%,144%,3.2µM*,6%,3%,-17%
COc1ccc(-c2nnc3c4ccccc4c(C)nn23)cc1S(=O)(=O)N1CCN(CCO)CC1,1%,40%,10µM*,3%,.,-1%
Cc1ccc(C(=O)OCc2cc3ccccc3[nH]c2=O)cc1,1%,11%,?,16%,16%,-1%
Cc1cc(O)c(-c2n[nH]c3c2C(c2cccc(O)c2)N(Cc2cccnc2)C3=O)cc1Cl (stereo unspecified),32µM*,25%,-14%,-2%,27%,-2%
CSc1nc(N)nc(SCC(=O)c2ccccc2)c1C#N,?,-4%,3.2µM*,-1%,-3%,.
CCN(CC(=O)O)CC(=O)O,0%[11.5 µM],.,1%[7.6 µM],20%[11.4 µM],1%[11.4 µM],0%[11.5 µM]
COc1ncc2nc(-c3cccs3)c(=O)n(Cc3cccs3)c2n1,?,216%,2.5µM*,5%[2.29 µM],0%,.
CO[C@H]1COC(=O)[C@H](C)NC(=O)C/C=C\[C@@H](C)[C@H](OC)COC(=O)[C@@H](OCc2ccccc2)/C=C\[C@@H]1C,0%[11.5 µM],.,.,7%[11.4 µM],-6%[11.4 µM],-1%[11.5 µM]
CCOc1ccccc1-c1nc(-c2ccc(NC(=O)Cc3ccccc3OC)cc2)no1,-4%,48%,19%,10%,7%,-2%
COc1cc2c(=O)n(Cc3ccco3)c(=O)n(CC(=O)c3cccc(Br)c3)c2cc1OC,-3%,55%,4µM*,28%,16%[11.4 µM],-2%
COC(=O)c1sc(N2C(=O)C(O)=C(C(=O)c3ccc(C)o3)C2c2ccc(F)cc2)nc1C (stereo unspecified),-13%,15%[7.66 µM],4µM*,-6%[11.4 µM],-1%[11.4 µM],-7%
CCOC(=O)c1c(-c2ccccc2)csc1NC(=O)c1nn(CC)cc1Br,0%,6%,2.5µM*,4%,-4%,-2%
